Test results published in PubChem BioAssay.
The other results are listed elsewhere or left out. The source made the active and inactive calls. Unless noted, no stated cut-off is given here; in the data, active means inhibition above about 30%; inactive means the rest.

Key:
[1] = target: Nuclear receptor coactivator 3 (Homo sapiens) (UniProt Q9Y6Q9); experiment: SRC3 coactivator transcriptional activity inhibitors, confirmation, cell-based, luminescence, quadruplicate (AID 588792;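 active means mean inhibition over 43.08%, the solvent-only control mean plus 3 SD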;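 further: 0% = DMSO treated cells and 100% = gossypol at 36 µM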); conditions: HEK293 GAL4-SRC3 luciferase reporter, at 3.6 µM, active compounds read high
[2] = test system: transactivating tegument protein VP16 (Human herpesvirus 1), Gal4-VP16 luciferase reporter; experiment: VP16 transactivation inhibitors, counter-screen for SRC3 inhibitor project, cell-based, luminescence, high throughput (AID 588794); conditions: mammalian cells, VP16-driven luciferase reporter luminescence; at 3.6 µM; active compounds read high
[3] = target: Nuclear receptor coactivator 1 (Homo sapiens) (UniProt Q15788); experiment: SRC1 coactivator transcriptional activity inhibitors, confirmation, cell-based, luminescence, quadruplicate (AID 588820;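 active means mean inhibition above 46.68%, the untreated control wells mean plus 3 SD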;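 further: 0% = DMSO wells and 100% = gossypol 36 µM treated wells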); conditions: HEK293 GAL4-SRC1 luciferase reporter, at 3.6 µM, active compounds read high
[4] = VP16 transactivation inhibitors, counter-screen for SRC1 inhibitor project, cell-based, luminescence, high throughput (AID 588824; in the data active means inhibition above about 25%); conditions: cell-based VP16 transactivation luciferase luminescence; at 3.6 µM; active compounds read high
[5] = StAR promoter reporter inhibitors, counter-screen for LRH-1 inverse agonist project, cell-based, luminescence, high throughput (AID 651611; in the data active means inhibition above about 28%); conditions: StAR promoter luciferase reporter counterscreen, at 3.6 µM, active compounds read high
[6] = target: Nuclear receptor subfamily 5 group A member 2 (Homo sapiens) (UniProt O00482); experiment: LRH-1 (NR5A2) inverse agonists, retest, confirmation, cell-based, luminescence (AID 651613; in the data active means inhibition above about 42%;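 further: HEK293T cells co-transfected with LRH-1 and StAR promoter luciferase reporter; 0% = vehicle wells and 100% = parental cells lacking receptor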); conditions: cell-based LRH-1 luciferase reporter, inverse agonism; at 3.6 µM; active compounds read high
[7] = target: Steroidogenic factor 1 (Homo sapiens) (UniProt Q13285); experiment: SF1 (NR5A1) inverse agonists, counter-screen for LRH-1 inverse agonist project, cell-based, luminescence, high throughput (AID 651614; in the data active means inhibition above about 44%;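 further: cells cotransfected with StAR promoter reporter and SF1 expression vector; 0% = vehicle on cells with receptor and 100% = vehicle on cells lacking receptor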); conditions: cell-based SF1 luciferase reporter, at 3.6 µM, active compounds read high
[8] = VP16 transactivation reporter inhibitors, counter-screen for LRH-1 inverse agonist project, cell-based, luminescence, high throughput (AID 651615; in the data active means inhibition above about 33%); conditions: Gal4-VP16 luciferase reporter cells, at 3.6 µM, active compounds read high
[9] = target: Photoreceptor-specific nuclear receptor (Homo sapiens) (UniProt Q9Y5X4); experiment: NR2E3 agonist confirmation in cells, cell-based, luminescence, CHO-S two-hybrid (AID 624378;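 active means average inhibition above a cutoff equal to the mean inhibition of all tested compounds plus one SD, cut at about 70% in these data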;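 further: 0% = DMSO in NR2E3 cells and 100% = DMSO in cells lacking NR2E3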); conditions: CHO-S mammalian two-hybrid NR2E3-NCOR, luciferase luminescence; at 3.98 µM; active compounds read high
[10] = GAL4-VP16 reporter modulators, confirmation, counter-screen for NR2E3 agonist project, cell-based, luminescence, CHO-S, high throughput (AID 624379;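 active means mean inhibition above a cutoff equal to the average over all tested compounds plus one standard deviation, cut at about 70% in these data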;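 further: 0% = DMSO with VP16-transfected cells and 100% = DMSO with cells lacking VP16; higher means less reporter light so more repression of VP16 activity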); conditions: CHO-S GAL4-VP16 luciferase reporter, at 3.98 µM, active compounds read high
[11] = test system: transactivating tegument protein VP16 (Human herpesvirus 1); experiment: VP16 transactivation reporter inhibitors, counter-screen for SRC2 inhibitor project, cell-based, luminescence, single concentration (AID 652007; in the data active means inhibition above about 36%); conditions: cell-based VP16 transactivation luciferase reporter, at 8.9 µM, active compounds read high
[12] = target: Nuclear receptor coactivator 2 (Homo sapiens) (UniProt Q15596); experiment: SRC2 coactivator transcriptional activity inhibitors, confirmation, cell-based, luminescence, HEK293, triplicate (AID 652008;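 active means mean inhibition above 46.5%, the solvent-only control mean plus 3 SD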;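 further: 0% = DMSO-treated cells and 100% = Gossypol at 36 µM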); conditions: HEK293 GAL4-SRC2 luciferase reporter, at 8.9 µM, active compounds read high
[13] = Gal4-VP16 luciferase reporter inhibitors, counter-screen for COUP-TFII antagonist project, cell-based, luminescence, HEK293 (AID 687007; in the data active means inhibition above about 13%); conditions: at 8.5 µM, active compounds read high
[14] = target: COUP transcription factor 2 (Homo sapiens) (UniProt P24468); experiment: NR2F2 transcriptional activity inhibitors, confirmation, cell-based, luciferase reporter, HEK293, triplicate (AID 687008;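 active means mean inhibition over three repeats above a set limit taken from the earlier primary screen, cut at about 38% in these data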;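 further: 100% = cells given the luciferase reporter alone without the COUP-TF2 vector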); conditions: HEK293 NGFI-A luciferase reporter, luminescence; at 8.5 µM; active compounds read high

Measured: inhibition

Nuclear receptor coactivator 1 (Homo sapiens), sequence (Q15788 whole entry, looked up, the tested form may be a part): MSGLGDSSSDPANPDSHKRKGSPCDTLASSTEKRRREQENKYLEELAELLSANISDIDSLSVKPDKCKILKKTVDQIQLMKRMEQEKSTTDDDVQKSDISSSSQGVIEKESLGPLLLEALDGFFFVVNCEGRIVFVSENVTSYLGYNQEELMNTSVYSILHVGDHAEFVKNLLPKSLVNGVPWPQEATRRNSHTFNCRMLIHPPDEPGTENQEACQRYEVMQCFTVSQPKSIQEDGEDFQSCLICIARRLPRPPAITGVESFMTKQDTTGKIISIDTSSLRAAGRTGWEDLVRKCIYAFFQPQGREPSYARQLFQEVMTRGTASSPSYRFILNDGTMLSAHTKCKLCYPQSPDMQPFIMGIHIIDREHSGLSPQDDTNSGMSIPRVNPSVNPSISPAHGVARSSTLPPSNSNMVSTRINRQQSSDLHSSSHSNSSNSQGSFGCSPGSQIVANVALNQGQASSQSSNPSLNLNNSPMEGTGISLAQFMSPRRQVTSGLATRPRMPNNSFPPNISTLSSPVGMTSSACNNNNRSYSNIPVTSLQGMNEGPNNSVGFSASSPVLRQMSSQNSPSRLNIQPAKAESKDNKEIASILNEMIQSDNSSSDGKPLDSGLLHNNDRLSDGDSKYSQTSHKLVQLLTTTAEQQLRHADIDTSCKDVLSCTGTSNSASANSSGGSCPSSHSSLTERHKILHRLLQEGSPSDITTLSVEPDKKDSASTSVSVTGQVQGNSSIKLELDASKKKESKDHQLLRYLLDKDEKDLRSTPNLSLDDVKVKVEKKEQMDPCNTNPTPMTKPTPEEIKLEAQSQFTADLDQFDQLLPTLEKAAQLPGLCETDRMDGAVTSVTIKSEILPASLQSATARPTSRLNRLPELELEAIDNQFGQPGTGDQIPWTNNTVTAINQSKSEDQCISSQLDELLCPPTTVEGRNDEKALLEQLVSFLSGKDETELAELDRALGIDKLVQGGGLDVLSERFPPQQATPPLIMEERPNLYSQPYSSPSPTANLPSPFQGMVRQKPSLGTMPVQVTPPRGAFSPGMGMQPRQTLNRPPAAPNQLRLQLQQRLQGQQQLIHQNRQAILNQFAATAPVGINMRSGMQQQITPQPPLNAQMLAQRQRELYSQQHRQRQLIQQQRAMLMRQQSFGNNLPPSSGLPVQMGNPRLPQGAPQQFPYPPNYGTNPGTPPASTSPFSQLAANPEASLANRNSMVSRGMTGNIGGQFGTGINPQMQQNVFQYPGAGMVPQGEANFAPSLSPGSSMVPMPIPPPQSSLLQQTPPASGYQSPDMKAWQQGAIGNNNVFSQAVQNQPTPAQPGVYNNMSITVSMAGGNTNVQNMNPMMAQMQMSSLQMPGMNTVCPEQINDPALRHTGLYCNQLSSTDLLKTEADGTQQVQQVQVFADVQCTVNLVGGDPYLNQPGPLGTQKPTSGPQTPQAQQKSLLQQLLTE
Nuclear receptor subfamily 5 group A member 2 (Homo sapiens), sequence (O00482 whole entry, looked up): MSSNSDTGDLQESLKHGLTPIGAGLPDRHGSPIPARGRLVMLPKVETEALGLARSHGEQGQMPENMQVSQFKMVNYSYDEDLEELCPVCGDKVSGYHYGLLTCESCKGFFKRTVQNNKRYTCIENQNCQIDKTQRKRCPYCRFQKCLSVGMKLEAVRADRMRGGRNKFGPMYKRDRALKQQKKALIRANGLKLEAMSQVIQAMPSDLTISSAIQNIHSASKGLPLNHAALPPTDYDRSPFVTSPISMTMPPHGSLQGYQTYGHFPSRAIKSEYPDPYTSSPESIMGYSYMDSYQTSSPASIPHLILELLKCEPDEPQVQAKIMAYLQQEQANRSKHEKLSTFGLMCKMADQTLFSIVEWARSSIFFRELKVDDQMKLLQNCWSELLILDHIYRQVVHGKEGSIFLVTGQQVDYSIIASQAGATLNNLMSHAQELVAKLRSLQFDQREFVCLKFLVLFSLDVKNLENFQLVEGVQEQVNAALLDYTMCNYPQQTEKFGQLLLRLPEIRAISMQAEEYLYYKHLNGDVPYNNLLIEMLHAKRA
Nuclear receptor coactivator 3 (Homo sapiens), sequence (Q9Y6Q9 whole entry, looked up, the tested form may be a part): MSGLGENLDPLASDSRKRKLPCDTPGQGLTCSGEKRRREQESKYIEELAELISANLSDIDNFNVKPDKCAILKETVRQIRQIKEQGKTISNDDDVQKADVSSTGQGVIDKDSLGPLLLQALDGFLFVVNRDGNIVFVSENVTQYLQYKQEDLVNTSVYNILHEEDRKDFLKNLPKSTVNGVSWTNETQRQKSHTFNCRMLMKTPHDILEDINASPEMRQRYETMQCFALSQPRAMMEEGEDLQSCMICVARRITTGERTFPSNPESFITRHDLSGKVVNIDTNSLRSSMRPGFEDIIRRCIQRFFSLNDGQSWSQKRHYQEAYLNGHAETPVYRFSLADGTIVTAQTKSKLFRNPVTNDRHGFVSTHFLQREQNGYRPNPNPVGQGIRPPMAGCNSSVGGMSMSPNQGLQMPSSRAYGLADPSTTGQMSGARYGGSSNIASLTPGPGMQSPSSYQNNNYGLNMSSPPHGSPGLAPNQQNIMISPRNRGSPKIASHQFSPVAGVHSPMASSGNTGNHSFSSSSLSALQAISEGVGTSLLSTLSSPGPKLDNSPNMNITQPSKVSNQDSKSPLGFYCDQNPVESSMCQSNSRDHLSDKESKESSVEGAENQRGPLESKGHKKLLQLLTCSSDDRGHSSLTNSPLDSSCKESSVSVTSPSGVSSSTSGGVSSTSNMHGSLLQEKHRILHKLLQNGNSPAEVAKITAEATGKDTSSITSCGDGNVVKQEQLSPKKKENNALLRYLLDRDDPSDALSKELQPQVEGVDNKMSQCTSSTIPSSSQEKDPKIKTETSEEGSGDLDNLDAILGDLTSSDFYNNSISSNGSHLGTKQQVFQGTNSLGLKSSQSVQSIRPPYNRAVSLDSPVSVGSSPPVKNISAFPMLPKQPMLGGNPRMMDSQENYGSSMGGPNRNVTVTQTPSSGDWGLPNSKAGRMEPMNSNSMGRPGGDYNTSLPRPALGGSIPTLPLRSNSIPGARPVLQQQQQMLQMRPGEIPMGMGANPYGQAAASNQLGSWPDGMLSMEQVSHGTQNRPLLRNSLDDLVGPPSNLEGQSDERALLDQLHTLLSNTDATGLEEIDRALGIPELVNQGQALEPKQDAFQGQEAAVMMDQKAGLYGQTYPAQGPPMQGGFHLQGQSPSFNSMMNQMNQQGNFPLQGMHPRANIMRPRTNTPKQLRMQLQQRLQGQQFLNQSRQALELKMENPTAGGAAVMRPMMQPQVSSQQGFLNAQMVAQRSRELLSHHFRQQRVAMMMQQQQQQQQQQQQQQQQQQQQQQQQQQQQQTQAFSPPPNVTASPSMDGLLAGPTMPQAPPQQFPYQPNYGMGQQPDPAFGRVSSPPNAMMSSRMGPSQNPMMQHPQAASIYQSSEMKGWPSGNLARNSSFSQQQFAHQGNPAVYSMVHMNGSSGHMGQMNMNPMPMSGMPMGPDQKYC
Steroidogenic factor 1 (Homo sapiens), sequence (Q13285 whole entry, looked up, the tested form may be a part): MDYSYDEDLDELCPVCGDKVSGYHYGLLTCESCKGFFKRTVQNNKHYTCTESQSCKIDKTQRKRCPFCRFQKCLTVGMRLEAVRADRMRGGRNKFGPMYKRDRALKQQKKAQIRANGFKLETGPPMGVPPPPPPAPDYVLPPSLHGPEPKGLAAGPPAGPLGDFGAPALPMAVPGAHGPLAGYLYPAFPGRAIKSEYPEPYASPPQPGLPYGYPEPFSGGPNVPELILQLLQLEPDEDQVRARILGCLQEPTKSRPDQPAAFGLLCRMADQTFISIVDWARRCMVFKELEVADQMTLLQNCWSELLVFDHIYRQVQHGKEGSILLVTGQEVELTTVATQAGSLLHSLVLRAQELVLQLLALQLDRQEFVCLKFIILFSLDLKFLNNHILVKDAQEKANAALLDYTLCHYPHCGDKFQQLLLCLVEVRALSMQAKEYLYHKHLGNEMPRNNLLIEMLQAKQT
Photoreceptor-specific nuclear receptor (Homo sapiens), sequence (Q9Y5X4 whole entry, looked up, the tested form may be a part): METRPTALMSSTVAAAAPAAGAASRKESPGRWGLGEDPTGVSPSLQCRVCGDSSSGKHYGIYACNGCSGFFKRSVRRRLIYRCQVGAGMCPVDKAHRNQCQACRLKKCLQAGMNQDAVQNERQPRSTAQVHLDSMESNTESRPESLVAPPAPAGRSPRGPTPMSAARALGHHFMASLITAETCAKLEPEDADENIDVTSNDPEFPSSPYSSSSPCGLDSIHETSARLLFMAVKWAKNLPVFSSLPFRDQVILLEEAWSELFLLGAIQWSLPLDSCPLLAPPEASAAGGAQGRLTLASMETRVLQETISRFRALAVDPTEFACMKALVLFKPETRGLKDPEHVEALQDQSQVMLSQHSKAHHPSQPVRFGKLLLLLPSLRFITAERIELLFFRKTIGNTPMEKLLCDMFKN
COUP transcription factor 2 (Homo sapiens), sequence (P24468 whole entry, looked up): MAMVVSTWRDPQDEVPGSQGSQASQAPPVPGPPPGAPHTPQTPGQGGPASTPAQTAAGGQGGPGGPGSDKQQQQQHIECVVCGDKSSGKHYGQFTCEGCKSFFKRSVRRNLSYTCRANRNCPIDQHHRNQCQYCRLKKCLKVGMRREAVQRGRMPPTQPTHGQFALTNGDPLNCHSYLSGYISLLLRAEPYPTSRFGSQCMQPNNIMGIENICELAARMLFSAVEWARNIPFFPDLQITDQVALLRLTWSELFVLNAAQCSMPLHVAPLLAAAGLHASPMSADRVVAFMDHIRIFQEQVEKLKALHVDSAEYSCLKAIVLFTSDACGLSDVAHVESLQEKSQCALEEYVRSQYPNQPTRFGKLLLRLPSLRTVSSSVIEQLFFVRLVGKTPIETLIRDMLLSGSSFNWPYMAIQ

O=C1C(Nc2ccc(O)cc2)=C/C(=N/S(=O)(=O)c2cccs2)c2ccccc21
inactive: [3] 29.5%
active: [1] 85.2% | [2] 72% | [4] 68% | [5] 79.7% | [6] 101% | [7] 87.6% | [8] 95.2%

COc1cccc(/C=N/NC(=O)c2c(C)nc3ccc(Cl)cn23)c1O
active: [1] 79.3% | [2] 78.5% | [3] 75.2% | [4] 73.9% | [5] 86.7% | [6] 102% | [7] 88.4% | [8] 83.5%

Cc1cc(/C=C2/C(=O)NN(c3ccccc3)C2=O)c(C)n1-c1ccc(O)cc1
inactive: [1] -13.6% | [2] -41.7% | [3] -66% | [4] -74.4%

N=c1ccn(CC(=O)c2ccc(-c3ccccc3)cc2)cc1
inactive: [1] 37% | [3] 26.1%
active: [2] 43.3% | [4] 57.5% | [5] 46.2% | [6] 92.8% | [7] 76.3% | [8] 76.5%

Cc1ccc(C)c(S(=O)(=O)N2CCN(c3ncnc4sccc34)CC2)c1
active: [1] 63.1% | [2] 59.6% | [3] 57.9% | [4] 56.5% | [9] 93.9% | [10] 82.7% | [12] 53.3% | [13] 20.1% | [14] 49.9%
inactive: [11] 32.8%

CCN(CC)c1ccc2nc3ccccc3[n+](CC)c2c1
inactive: [3] 40.5%
active: [1] 50.2% | [2] 54.2% | [4] 59.6% | [5] 69.4% | [6] 88.3% | [7] 80.2% | [8] 68.7%

CC(=O)N1CCCc2cc(S(=O)(=O)N3CCCC(C(=O)N4CCN(c5cccc(Cl)c5)CC4)C3)ccc21 (stereo not given)
inactive: [1] 26.4% | [3] 7.87% | [10] 70.2% | [11] 14.8% | [12] 26.6% | [13] 4.48%
active: [2] 31.5% | [4] 35.6% | [9] 93% | [14] 60.1%

NC(=Nc1nc(-c2ccccn2)cc2ccccc12)c1ccccn1
active: [1] 79% | [2] 47.7% | [3] 65.6% | [4] 28.4% | [5] 91.8% | [6] 107% | [7] 88.8% | [8] 59.3%

CCn1cc(/C=C/c2cc[n+](C)cc2)c2ccccc21
inactive: [1] 21.5% | [3] 3.02%
active: [2] 38.4% | [4] 47.3% | [5] 40.5% | [6] 65.9% | [7] 66.8% | [8] 57.1%

N=c1c2c(-c3ccccc3)c(-c3ccccc3)n(Cc3ccccc3)c2ncn1CCO
active: [2] 61% | [4] 57.8% | [5] 57.2% | [6] 71.5% | [7] 73.1% | [8] 77.4%
inactive: [1] 26.6% | [3] 39.8%

CCOC(=O)C(C(C)=O)c1c(Br)c(O)c(O)c2c(C(=O)c3ccc(C)cc3)coc12 (stereo not given)
active: [1] 57.6% | [4] 31.2% | [5] 60.4% | [6] 94.8% | [7] 83.7% | [8] 81.6%
inactive: [2] 12.5% | [3] 12.7%

CCN(CC)c1ccc2nc3ccc(N)cc3[n+](-c3ccccc3)c2c1
active: [1] 81.2% | [2] 79.9% | [3] 52.3% | [4] 81.5% | [5] 75.2% | [6] 111% | [7] 89.2% | [8] 92.6%

Cc1sc(NC(=O)/C=C/c2ccc3c(c2)OCO3)nc1-c1ccccc1
inactive: [1] 24.4% | [3] 32.1%
active: [2] 59.1% | [4] 57.7% | [5] 42.9% | [6] 74.9% | [7] 74.1% | [8] 70.9%

COc1ccccc1C(=O)Nc1nc(-c2ccc(S(=O)(=O)N3CCOCC3)cc2)cs1
active: [1] 68% | [2] 82.1% | [4] 74.5% | [5] 78.5% | [6] 98.4% | [7] 83.7% | [8] 92.2%
inactive: [3] 41.6%

COc1ccc(-c2oc3ccc(N4CCOCC4)cc3c2C#CCO)cc1
active: [5] 54.3% | [6] 55.7% | [7] 62% | [8] 53.4%
inactive: [1] 10.8% | [2] 21.3% | [3] -22.7% | [4] 18.5%

c1ccc(-c2nn(-c3ccccc3)[n+](-c3ccccc3)n2)cc1
inactive: [1] 20.3% | [2] 14.7% | [3] -0.24% | [4] 15.6% | [5] 23.8%
active: [6] 43.8% | [7] 46% | [8] 48.5%

CCCCC(=O)NC(c1ccc(Cl)cc1)c1ccc2cccnc2c1O (stereo not given)
active: [1] 66.9% | [2] 62.4% | [3] 51.3% | [4] 62.2% | [5] 67.9% | [6] 87.8% | [7] 86.1% | [8] 69.1%

CCCCC(=O)NC(c1ccc(Cl)cc1Cl)c1ccc2cccnc2c1O (stereo not given)
active: [4] 27.2% | [5] 64% | [6] 82% | [7] 60.9% | [8] 71.7%
inactive: [1] 39.4% | [2] 24.5% | [3] 27.4%

COc1ccccc1C(=O)Nc1nc2ccccc2s1
active: [1] 85.4% | [2] 79.6% | [3] 56.6% | [4] 71% | [5] 85.9% | [6] 86.4% | [7] 88% | [8] 75.6%

COc1ccc(-n2cc(-c3ccc(C)cc3)[n+]3c2SCC3)cc1
active: [2] 55.1% | [4] 51% | [5] 40.9% | [6] 83.5% | [7] 75.1% | [8] 74.9%
inactive: [1] 30.8% | [3] 22.8%

COc1ccc(-[n+]2c(C)cc(/C=C3\Sc4ccccc4N3C)cc2C)cc1
active: [1] 74.4% | [2] 83.5% | [3] 47.5% | [4] 78.8% | [5] 74.5% | [6] 106% | [7] 90% | [8] 87.4%

Cc1ccc2[nH]cc(/C=C/c3cc[n+](C)cc3)c2c1
active: [2] 52.6% | [4] 59.7% | [5] 42.2% | [6] 84% | [7] 75.5% | [8] 70.5%
inactive: [1] 40.1% | [3] 14.5%

NC(=S)NN=Cc1nccc2ccccc12
active: [1] 80% | [3] 58.1% | [5] 74.9% | [6] 89.8% | [7] 79%
inactive: [2] 26.7% | [4] 20.9% | [8] 20.6%

Cc1cc(/C=C2\Sc3ccccc3N2C)cc(C)[n+]1CC1CCCO1 (stereo not given)
active: [2] 77.1% | [4] 75.3% | [5] 77.8% | [6] 99.3% | [7] 90.5% | [8] 89%
inactive: [1] 37.1% | [3] 34%

CN(Cc1ccccc1)C1=CC(=[N+]2CCCCC2)CC(C)(C)C1
active: [1] 43.1% | [2] 73.6% | [4] 75.8% | [5] 68% | [6] 108% | [7] 90.6% | [8] 91.1%
inactive: [3] 44.8%

Cc1ccc2[nH]c3c(c2c1)CCCC3NC(=O)CCl (stereo not given)
active: [1] 87.4% | [2] 84.2% | [4] 82.4% | [5] 92% | [6] 106% | [7] 96.3% | [8] 92.3%
inactive: [3] 44.3%

O=C(Nc1ccc(N2CCN(C(=O)c3ccccc3)CC2)cc1)c1ccc2c(c1)OCO2
inactive: [1] 36.9% | [3] 37.4%
active: [2] 66.7% | [4] 57.1% | [5] 50.2% | [6] 64% | [7] 73.8% | [8] 70.5%

CN(Cc1ccccc1)C1=CC(=[N+]2CCCC2)CC(C)(C)C1
active: [1] 64.6% | [2] 67.9% | [4] 63.1% | [5] 44.2% | [6] 109% | [7] 79.9% | [8] 89.6%
inactive: [3] 7.51%

N=C1C=CC(=C(c2ccc(N)cc2)c2ccc(N)cc2)C=C1
inactive: [3] 45.2%
active: [1] 56.2% | [2] 60% | [4] 45.9% | [5] 54.9% | [6] 110% | [7] 85.2% | [8] 88.5%

Cc1ccnc2c1ccc1c(C)ccnc12
active: [1] 86.2% | [2] 54.3% | [3] 73.3% | [4] 61.9% | [5] 88.8% | [6] 108% | [7] 87% | [8] 65.1%

Cc1cc2c(=Cc3ccc(N(C)C)cc3)c3ccccc3n2[n+]1C
inactive: [3] 23.9%
active: [1] 44.8% | [2] 74.8% | [4] 74.5% | [5] 76.2% | [6] 108% | [7] 89.4% | [8] 93.4%

O=C1[C@@H]2Cc3c([nH]c4ccccc34)C(c3ccc([N+](=O)[O-])cc3)N2C(=O)CN1C1CC1 (stereo not given in full)
active: [1] 63.7% | [2] 64% | [3] 62.3% | [4] 62.6% | [5] 60.7% | [6] 67.9% | [7] 71.4% | [8] 75.7%

Cc1nn(C(C)(C)C)c(C)c1/C=N/OC(=O)Nc1ccc(Cl)cc1
active: [1] 94% | [2] 91.8% | [3] 87.3% | [4] 87.8% | [5] 92.3% | [6] 95.5% | [7] 93.6% | [8] 88.7%

CC(=O)N(/N=C1\Sc2ccccc2C1=O)c1ccc(C)cc1C
active: [1] 54.1% | [2] 37.7% | [4] 25.4% | [7] 48.8%
inactive: [3] 2.03% | [5] -1.06% | [6] 11.9% | [8] -16.6%

CC(=O)c1c(C)[nH]c(C(=O)OCC(=O)Nc2cccc(S(=O)(=O)N3CCCC3)c2)c1C
inactive: [1] 20.7% | [3] 5.87% | [5] 26.2%
active: [2] 43.6% | [4] 38.3% | [6] 49.3% | [7] 48.9% | [8] 51.7%
